This is a sample that favours compounds with a hit; in the whole collection about 1.1% have one here.
3CLpro inhibitor: SARS-CoV 3CLpro protease inhibition | recombinant SARS-CoV 3CLpro, quenched FRET peptide cleavage | inhibition, % at 6 µM | 290,000 tested, 0.14% active | AID 1706; in the data active means inhibition above about 12%
PrPC TRFRET: reduces human prion protein on the cell surface; P04156; cell surface PrPC, TR-FRET read-out; inhibition, % at 13.8 µM; 370,000 tested, 0.43% active; in the data active means inhibition above about 24%; further: 0% = median of the test wells and 100% = reference compound wells
BJeLR viability: BJeLR cell viability loss; BJeLR (HRASV12) viability, CellTiter-Glo ATP luminescence, 48 h; inhibition, % (no concentration beside the values); 300,000 tested, 0.17% active; in the data active means inhibition above about 50%
VHR inh abs: blocks human VHR1 dual specificity phosphatase; P51452; recombinant VHR phosphatase, pNPP absorbance; inhibition, % at 13.3 µM; 290,000 tested, 0.52% active; AID 1654; in the data active means inhibition above about 50%
PrPC TRFRET cf: confirmation of inhibitors of cell surface human prion protein | cell surface PrPC level, TR-FRET | shares compounds with PrPC TRFRET | inhibition, % at 13.8 µM | 1,500 tested, 65% active; in the data active means inhibition above about 25%
LD9 tox: kills or reduces viability of LD9 cells in PrPc counter-screen. AID 743201. 1,500 tested, 29% active. inhibition, % at 13.8 µM. shares compounds with PrPC TRFRET. LD9 cells cytotoxicity, luminescence viability; in the data active means inhibition above about 9.5%
The depositor's hits bear a star; . = not tested or not shown.

SMILES | 3CLpro inhibitor | PrPC TRFRET | BJeLR viability | VHR inh abs | PrPC TRFRET cf | LD9 tox
Cn1cc(Cl)c(-c2n[nH]c(=S)n2-c2ccccc2)n1 | -1 | 29* | 2 | 24 | 45* | -3
CCn1c(CNC(=O)C2CCCCC2)cc2ccccc21 | 8 | 9 | -5 | 30 | . | .
Cc1nc(-c2ccc(S(=O)(=O)Nc3ccc(Br)cc3Cl)s2)cs1 | 5 | 37* | 1 | 8 | 53* | -2
Cc1nc(N2CCN(Cc3ccc4c(c3)OCO4)CC2)c2oc3ccccc3c2n1 | . | 48* | . | . | 11 | 15*
C/C(=N\NC(=O)COc1ccccc1[N+](=O)[O-])c1cccc(NC(=O)c2ccncc2)c1 | 7 | -5 | 8 | 10 | . | .
Cc1ccccc1CN1CCCCC(NC(=O)c2ccccc2C)C1=O (stereo unspecified) | . | 10 | . | . | . | .
CC(C)C[C@H](NC1(C(=O)NC2CCCCC2)CCN(C)CC1)C(=O)NCC(c1ccccc1)c1ccccc1 | . | -21 | . | . | . | .
CCc1cccc(CC)c1NC(=O)CO/N=C(\C)c1cccs1 | -3 | 35* | -4 | -22 | 30* | -6
Cc1ccc2nc3c(c(N)c2c1)CCN3c1ccccc1 | 6 | -6 | -3 | 11 | . | .
N#Cc1c(-c2ccccc2)nc(SCc2ccc(Cl)cc2)[nH]c1=O | 4 | -3 | -5 | -29 | . | .
CCCC(=O)N1CCN(c2ccc(NC(=O)c3ccc([N+](=O)[O-])o3)cc2)CC1 | 2 | 33* | -3 | 23 | 8 | 78*
O=C(Nc1ccccc1N1CCCC1)c1cc(=O)[nH]c2ccccc12 | . | 5 | . | . | . | .
O=S(=O)(Nc1cccc2cccnc12)c1ccc(S(=O)(=O)N2CCCC2)cc1 | 6 | 37* | -3 | 14 | 10 | 24*
CC1=C(C(=O)c2ccccc2)C(c2ccc(OC(F)F)cc2)NC(=S)N1 (stereo unspecified) | 3 | 50* | -2 | 10 | 47* | 4
CCn1c(SCC(=O)NC2CCCCC2)nc2ccccc2c1=O | 0 | 2 | 0 | 24 | . | .
C=CCOc1ccc(C2NC(=S)NC(c3ccccc3)=C2C(C)=O)cc1OC (stereo unspecified) | 3 | 52* | 2 | 2 | 45* | -2
COc1ccccc1NS(=O)(=O)c1cccc(C(=O)NCC2(N3CCCCC3)CCCCC2)c1 | . | -15 | . | . | . | .
O=C(C1CCCN(C2CC(=O)N(c3ccc(Cl)cc3)C2=O)C1)N1CCCC1 (stereo unspecified) | -5 | 3 | -3 | 19 | . | .
Cc1cc2ccccc2n1CCNC(=O)c1cccs1 | 4 | 33* | -17 | -2 | 25* | -5
CN(c1ccccc1)S(=O)(=O)c1ccc(C(=O)N2CCN(c3ccccc3)CC2)cc1 | . | 8 | . | . | . | .
O=C(O)c1ccccc1Sc1ncnc2sc3c(c12)CCC3 | 2 | 45* | 6 | -2 | 63* | -9
COc1ccc2c(CC(=O)Nc3ncc(C)s3)coc2c1 | 0 | 29* | 3 | 19 | 35* | 7
CC1CCN(c2ccc3nnc(CCC(=O)N4CCN(c5ccc(F)cc5)CC4)n3n2)CC1 | 5 | 40* | 3 | -27 | -6 | -3
Cc1cc(Cl)c(S(=O)(=O)N2CCCC2)cc1OCC(=O)NC1CCCCC1 | 5 | 26* | -5 | 37 | 16 | 0
CC1CCC/C=C/C2CC(O)CC2C(O)/C=C/C(=O)O1 (stereo unspecified) | 5 | 89* | 36 | 20 | 95* | 7
SMILES | 3CLpro inhibitor | PrPC TRFRET | BJeLR viability | VHR inh abs | PrPC TRFRET cf | LD9 tox
Cn1nc(C2CC2)cc1NC(=O)C1(C)CCN1C(=O)Cc1ccc(-c2ccccc2)cc1 (stereo unspecified) | . | -5 | . | . | . | .
Cn1ccnc1C(=O)c1cc(SCC(=O)NC2CC2)nc2ccccc12 | -3 | -3 | -3 | 14 | . | .
O=C(NCc1cccnc1)c1ccc(S(=O)(=O)N2CCCCC2)cc1 | -3 | 0 | 3 | 2 | . | .
COC(=O)[C@]12C[C@H](CC(=O)NCc3cccc(C(F)(F)F)c3)C(=O)N(Cc3cccc4ccccc34)C1=C[C@H](C(C)(C)C)O[C@@H]2C | . | 6 | . | . | . | .
O=C(O)CC(NC(=O)c1sc2ccccc2c1Cl)c1ccc(OC2CCCC2)cc1 (stereo unspecified) | 11 | 31* | -10 | -13 | 28* | -5
COC(=O)c1sc(NC(=O)C2CCCCC2C(=O)O)c(C(=O)OC)c1C (stereo unspecified) | 2 | 27* | -6 | -6 | 42* | -9
CN1CCN(CCCNC(=O)c2ccc(NC(=O)C3=CSCCO3)cc2)CC1 | 1 | -5 | -4 | 11 | . | .
COc1ccc(NC(=O)CN(C)C(=O)CCc2c[nH]c3ccccc23)cc1 | -6 | -4 | -5 | 23 | . | .
Cc1cccc2cc(C(c3nnnn3Cc3ccccc3)N3CCN(c4ccccc4)CC3)c(=O)[nH]c12 (stereo unspecified) | -3 | 59* | 5 | -8 | 3 | -2
Cc1cccc(C)c1-n1c(SCC(=O)N2CC(=O)Nc3ccccc32)nc2ccccc2c1=O | 2 | 27* | 2 | 3 | 18 | 1
CCOc1ccc(N(C)S(=O)(=O)c2ccc(C)c(C(=O)N3CCN(Cc4ccc5c(c4)OCO5)CC3)c2)cc1 | . | 25* | . | . | 19 | -2
CC1CCCCC1Nc1nc2ccc(Cl)cc2n2cnnc12 (stereo unspecified) | 5 | 34* | 11 | -24 | 18 | -1
COc1ccccc1OCC(=O)Nc1ccc(S(=O)(=O)N(C)c2ccccc2)cc1 | -2 | -1 | 0 | -29 | . | .
CCCC(=O)NC(c1ccc(Cl)cc1Cl)c1ccc2cccnc2c1O (stereo unspecified) | -1 | 28* | 21 | 9 | 24 | 12*
CCOC(=O)c1c(C)n(CC)c2c1cc(O)c1ccccc12 | -1 | 25* | -8 | -2 | 11 | -4
CCN1/C(=C/C=C/C2=[N+](CC)c3ccccc3C2(C)C)C(C)(C)c2ccccc21 | . | 77* | . | . | 96* | 78*
C=C1C(=O)O[C@@H]2C[C@@H](C)[C@@H]3C=CC(=O)[C@@]3(C)[C@@H](OC(=O)CC(=O)O[C@H]3[C@@H]4C(=C)C(=O)O[C@@H]4C[C@@H](C)[C@@H]4C=CC(=O)[C@]43C)[C@H]12 | . | 98* | 94* | 4 | 99* | 99*
O=C(COC(=O)CSc1cccc2cccc(Cl)c12)Nc1ncc(C(F)(F)F)cc1Cl | 1 | 31* | -1 | -22 | 39* | 1
N#CCc1ccc(NC(=O)Nc2cccc(Cl)c2)cc1 | 2 | 31* | 5 | 7 | 33* | 5
O=C(NCc1ccco1)c1cccc(NC(=O)c2ccccc2)c1 | -8 | 27* | -3 | -1 | 28* | 9
Cc1ccc(/C=C/C(=O)Nc2ccc(S(=O)(=O)Nc3onc(C)c3C)cc2)cc1 | 5 | 5 | -3 | -4 | . | .
C=C1c2cccc(O)c2C(=O)C2C(=O)[C@]3(O)C(=O)C(C(N)=O)C(=O)[C@@H](N(C)C)[C@@H]3[C@@H](O)[C@H]12 (stereo partly specified) | . | 40* | . | . | -2 | 0
O=C(Nc1ccc(OC(F)(F)F)cc1)Nc1cccc([N+](=O)[O-])c1 | 2 | 26* | 3 | -18 | 43* | 41*
CC1CCCCN1S(=O)(=O)c1ccc([N+](=O)[O-])cc1 (stereo unspecified) | -2 | -37 | 3 | 5 | . | .
CCCNC(=O)C1(C)CCN(Cc2cc3ccccc3o2)C1 (stereo unspecified) | . | -1 | . | . | . | .
CCCN(C(=O)/C=C/c1nc2ccccc2s1)C1CCS(=O)(=O)C1 (stereo unspecified) | . | -23 | . | . | . | .
